Laboratory results reported in PubChem BioAssay AID1159580 (chemical genetic matrix, 2015).
About 2,000 (36%) of roughly 5,500 compounds were called active. Not shown: some 18% with an inconclusive outcome. No stated cut-off is given here; in the data, active means normalized growth mostly below about 0.91 (no sharp cut-off); inconclusive means no clear call, values can overlap the other calls; inactive means mostly above about 0.92. Some of the results follow.

Assay: chemical genetic growth profiling, strain panel (AID 1159580);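 further: tested at 20 µM; growth read once vehicle control cultures reached saturation at 30 °C; 1 = growth at the plate median or of vehicle wells; lower values mean less growth of the strain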
Details: S. cerevisiae deletion strains, growth OD

Measured: normalized growth

[N-]=[N+]=CC(=O)OCC(N)C(=O)O (centres undefined)
inactive: locus YAL021C, strain ccr4, hits give low values 0.994 | locus YAL026C, strain drs2, hits give low values 0.988 | locus YAL030W, strain snc1, hits give low values 1.02 | locus YBL061C, strain skt5, hits give low values 1.01 | locus YBR009C, strain hhf1, hits give low values 0.979 | locus YBR023C, strain chs3, hits give low values 0.995 | locus YBR171W, strain sec66, hits give low values 1.02 | locus YBR231C, strain swc5, hits give low values 1.03 | locus YBR279W, strain paf1, hits give low values 0.98 | locus YCL011C, strain gbp2, hits give low values 0.983 | locus YCL016C, strain dcc1, hits give low values 0.958 | locus YCL061C, strain MRC1, hits give low values 1.02 | locus YCL069W, strain vba3, hits give low values 1 | locus YCR088W, strain abp1, hits give low values 1.01 | locus YDL005C, strain med2, hits give low values 0.992 | locus YDL040C, strain nat1, hits give low values 1 | locus YDR001C, strain nth1, hits give low values 0.995 | locus YDR069C, strain doa4, hits give low values 1.03 | locus YDR137W, strain rgp1, hits give low values 0.99 | locus YDR159W, strain sac3, hits give low values 0.978 | locus YDR195W, strain ref2 1.03 | locus YDR297W, strain sur2, hits give low values 1.02 | locus YDR334W, strain swr1, hits give low values 1 | locus YDR335W, strain msn5, hits give low values 1.01 | locus YDR392W, strain spt3, hits give low values 0.931 | locus YEL003W, strain gim4, hits give low values 1.01 | locus YEL037C, strain rad23, hits give low values 1 | locus YEL061C, strain CIN8 (second series), hits give low values 1 | locus YER015W, strain faa2, hits give low values 1.01 | locus YER016W, strain bim1, hits give low values 0.995 | locus YER111C, strain swi4, hits give low values 1 | locus YER155C, strain BEM2 (second series), hits give low values 1.05 | locus YFR010W, strain ubp6, hits give low values 1.01 | locus YGL167C, strain pmr1, hits give low values 1.02 | locus YGL173C, strain kem1, hits give low values 1.02 | locus YGL227W, strain vid30, hits give low values 1.01 | locus YGL240W, strain doc1, hits give low values 1.04 | locus YGL253W, strain hxk2, hits give low values 0.973 | locus YHR013C, strain ard1, hits give low values 1.01 | locus YHR027C, strain rpn1, hits give low values 0.995 | locus YHR030C, strain SLT2, hits give low values 0.967 | locus YHR079C, strain IRE1, hits give low values 0.977 | locus YHR142W, strain chs7, hits give low values 0.976 | locus YJL092W, strain hpr5, hits give low values 1.01 | locus YJL095W, strain BCK1 (second series), hits give low values 1.01 | locus YJL095W, strain BCK1, hits give low values 0.977 | locus YJL115W, strain asf1, hits give low values 1.01 | locus YJL129C, strain trk1, hits give low values 1.01 | locus YJL154C, strain vps35, hits give low values 1 | locus YJL164C, strain tpk1, hits give low values 0.985 | locus YJL166W, strain qcr8, hits give low values 1.05 | locus YJR066W, strain TOR1, hits give low values 0.936 | locus YKL160W, strain elf1, hits give low values 1.02 | locus YKR026C, strain gcn3, hits give low values 1 | locus YKR091W, strain srl3, hits give low values 1.01 | locus YLL001W, strain dnm1, hits give low values 1.04 | locus YLL026W, hits give low values 1.01 | locus YLL041C, strain sdh2, hits give low values 1 | locus YLR027C, strain aat2, hits give low values 1.01 | locus YLR113W, strain HOG1, hits give low values 0.964 | locus YLR221C, strain rsa3, hits give low values 0.976 | locus YLR258W, strain gsy2, hits give low values 0.994 | locus YLR262C, strain YPT6 (second series), hits give low values 1.02 | locus YLR320W, strain mms22, hits give low values 0.991 | locus YLR342W, strain FKS1, hits give low values 1.04 | locus YLR357W, strain rsc2, hits give low values 1 | locus YLR370C, strain arc18, hits give low values 1.01 | locus YLR384C, strain iki3, hits give low values 1 | locus YML120C, strain ndi1, hits give low values 1 | locus YMR058W, strain fet3, hits give low values 1.01 | locus YMR125W, strain sto1, hits give low values 0.984 | locus YMR129W, hits give low values 0.999 | locus YMR205C, strain PFK2, hits give low values 1.03 | locus YMR231W, strain pep5, hits give low values 1 | locus YNL071W, strain lat1, hits give low values 0.992 | locus YNL183C, strain NPR1, hits give low values 0.937 | locus YNL209W, strain ssb2, hits give low values 0.989 | locus YNL248C, strain rpa49, hits give low values 0.976 | locus YNL322C, strain KRE1 (second series), hits give low values 0.999 | locus YNR049C, strain mso1, hits give low values 1 | locus YOR001W, strain rrp6, hits give low values 1.02 | locus YOR070C, strain gyp1, hits give low values 0.995 | locus YOR080W, strain dia2, hits give low values 1.02 | locus YOR083W, strain WHI5, hits give low values 0.992 | locus YOR106W, strain vam3, hits give low values 1.03 | locus YOR231W, strain MKK1, hits give low values 0.976 | locus YOR265W, strain rbl2, hits give low values 0.998 | locus YOR270C, strain vph1, hits give low values 1.03 | locus YOR290C, strain snf2, hits give low values 0.961 | locus YPL051W, strain arl3, hits give low values 1.01 | locus YPL078C, strain atp4, hits give low values 1.03 | locus YPL106C, strain sse1, hits give low values 0.966 | locus YPL240C, strain hsp82, hits give low values 0.99 | locus YPL256C, strain CLN2, hits give low values 1
